# Test results taken from PubChem BioAssay (NCATS).
# Inconclusive results are not listed. Where a call stands in place of a potency, no number is given. The source made the active and inactive calls. Unless noted, the call rests on the fitted dose curve; in most records, active means well fitted curve in the direction sought with a large enough effect; inconclusive means small, poorly fitted or top-dose-only effect, or another doubt; inactive means no such curve, though single readings can be large; an effect the other way counts as inactive or inconclusive.
# How the values were obtained:
# [1] = qHTS for Inhibitors of the Functional Ribonucleoprotein Complex (vRNP) of Lassa (LASV) Arenavirus: LASV Primary Screen - GLuc reporter signal (AID 1347082; calls by dose curve; tested in HEK293 reporter line; further: series mostly up to about 57 µM; nearly all actives have a fitted effect of over 60% in size)
# [2] = qHTS for Inhibitors of the Functional Ribonucleoprotein Complex (vRNP) of Lassa (LASV) Arenavirus: Viability assay - alamar blue signal for LASV Primary Screen (AID 1347083; calls by dose curve; tested in HEK293 reporter line; further: series mostly up to about 57 µM; nearly all actives have a fitted effect of over 80% in size)
# [3] = qHTS for Inhibitors of the Functional Ribonucleoprotein Complex (vRNP) of Lymphocytic Choriomeningitis Arenaviruses (LCMV): Viability assay - alamar blue signal for LCMV Primary Screen (AID 1347085; calls by dose curve; tested in HEK293 reporter line; further: series mostly up to about 57 µM; nearly all actives have a fitted effect of over 80% in size)
# [4] = biological target: Nucleoprotein (Lymphocytic choriomeningitis virus (strain Armstrong)) (UniProt P09992); experiment: qHTS for Inhibitors of the Functional Ribonucleoprotein Complex (vRNP) of Lymphocytic Choriomeningitis Arenaviruses (LCMV): LCMV Primary Screen - GLuc reporter signal (AID 1347086; calls by dose curve; further: series mostly up to about 57 µM; nearly all actives have a fitted effect of over 70% in size)
# [5] = qHTS of pediatric cancer cell lines to identify multiple opportunities for drug repurposing: Primary screen for DAOY cells (AID 1347090); further: series mostly up to about 46 µM; nearly all actives have a fitted effect of over 55% in size
# Outline: (§1)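 Viability measured as metabolically active cells via CellTiter-Glo luminescence following 48 hours of compound exposure, 11-point dilutions in confirmatory testing. 500-1,000 cells/well plated 5 hours before dosing; controls were DMSO and 2.3 µM bortezomib.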
# [6] = qHTS of pediatric cancer cell lines to identify multiple opportunities for drug repurposing: Primary screen for SJ-GBM2 cells (AID 1347091)
# Outline: as §1
# [7] = qHTS of pediatric cancer cell lines to identify multiple opportunities for drug repurposing: Primary screen for A673 cells (AID 1347092); further: nearly all actives have a fitted effect of over 45% in size; further: potency means the concentration at half of the fitted maximal effect
# Outline: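 Cells are plated, rested 5 h, dosed by pintool, incubated 48 h, then lysed with CellTiter-Glo and read by luminescence. DMSO is the neutral control; bortezomib at 2.3 uM final is the positive control.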
# [8] = qHTS of pediatric cancer cell lines to identify multiple opportunities for drug repurposing: Primary screen for SK-N-MC cells (AID 1347093); further: potency means the concentration at half of the fitted maximal effect
# Outline: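 Metabolically active cells were quantified by ATP-dependent luminescence (CellTiter-Glo, 15 min at room temperature) following 48 h treatment. Cells had been plated at 500-1,000 per well and settled for 5 h beforehand.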
# [9] = qHTS of pediatric cancer cell lines to identify multiple opportunities for drug repurposing: Primary screen for TC32 cells (AID 1347089); further: nearly all actives have a fitted effect of over 60% in size
# Outline: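 Measured quantity: luminescence from CellTiter-Glo, reflecting metabolically active TC32 cells following 48 h of compound. Curves came straight from multi-point titrations, with 8 or 11 points in primary and 11 in confirmatory screening.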
# Sequence of Nucleoprotein (Lymphocytic choriomeningitis virus (strain Armstrong)) (P09992 whole entry, looked up): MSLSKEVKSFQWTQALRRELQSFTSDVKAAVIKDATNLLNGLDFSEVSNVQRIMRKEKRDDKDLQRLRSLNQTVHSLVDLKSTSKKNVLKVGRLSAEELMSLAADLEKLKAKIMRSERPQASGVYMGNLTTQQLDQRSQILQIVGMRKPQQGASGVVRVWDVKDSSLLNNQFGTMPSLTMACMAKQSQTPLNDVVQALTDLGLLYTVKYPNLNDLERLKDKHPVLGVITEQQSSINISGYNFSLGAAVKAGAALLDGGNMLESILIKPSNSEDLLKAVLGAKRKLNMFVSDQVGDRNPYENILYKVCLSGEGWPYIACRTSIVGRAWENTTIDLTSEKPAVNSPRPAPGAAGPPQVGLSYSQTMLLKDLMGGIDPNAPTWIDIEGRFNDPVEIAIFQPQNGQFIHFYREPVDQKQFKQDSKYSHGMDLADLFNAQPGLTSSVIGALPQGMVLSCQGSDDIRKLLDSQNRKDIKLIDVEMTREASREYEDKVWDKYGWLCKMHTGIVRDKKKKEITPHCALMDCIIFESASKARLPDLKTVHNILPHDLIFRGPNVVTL
Structure (SMILES),Potency [1],Potency [2],Potency [3],Potency [4],Potency [5],Potency [6],Potency [7],Potency [8],Potency [9]
CNC(=O)Oc1cccc2ccccc12,inactive,inactive,inactive,inactive,inactive,inactive,inactive,inactive,–
COP(=S)(OC)Oc1ccc(Sc2ccc(OP(=S)(OC)OC)cc2)cc1,inactive,inactive,inactive,inactive,inactive,–,inactive,inactive,inactive
CNC(=O)NC(O)C(Cl)(Cl)Cl (stereo not drawn),inactive,inactive,inactive,inactive,inactive,–,inactive,inactive,inactive
C=C[C@@]1(C)CC(=O)[C@]2(O)[C@@]3(C)[C@@H](O)CCC(C)(C)[C@@H]3[C@H](O)[C@H](OC(C)=O)[C@@]2(C)O1,inactive,inactive,–,inactive,–,–,–,–,–
Oc1ccc2[nH]cc(CCCCN3CC=C(c4ccccc4)CC3)c2c1,inactive,inactive,inactive,inactive,inactive,–,–,–,–
COc1ccc(CCN2CCC(Nc3nc4ccccc4n3Cc3ccc(F)cc3)CC2)cc1,inactive,inactive,–,inactive,–,–,–,–,–
CCCCCCCCC(=O)NCc1ccc(O)c(OC)c1,inactive,inactive,inactive,inactive,–,–,–,0.001 µM (active),inactive
CC#C[C@]1(O)CC[C@H]2[C@@H]3C[C@H](C)C4=CC(=O)CC[C@]4(C)[C@H]3CC[C@@]21C,inactive,inactive,inactive,inactive,inactive,–,inactive,23.7 µM (active),inactive
COc1ccc(OC)c(CC(C)N)c1 (stereo not drawn),inactive,inactive,inactive,inactive,inactive,–,inactive,inactive,inactive
O=C(CCl)c1ccc(Cl)cc1Cl,inactive,inactive,inactive,inactive,–,–,26.6 µM (active),–,inactive
